About 2,000 (36%) of roughly 5,500 compounds were called active. About 18% were inconclusive and are not listed. Cut-off read from the data, not from the text of the source: active = normalized growth mostly below about 0.91 (no sharp cut-off); inconclusive = no clear call, values can overlap the other calls; inactive = mostly above about 0.92. Some of the results follow.
Assay: chemical genetic growth profiling, strain panel (AID 1159580);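 note: tested at 20 µM; growth read once vehicle control cultures reached saturation at 30 °C; 1 = growth at the plate median or of vehicle wells; lower values mean less growth of the strain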
Conditions: S. cerevisiae deletion strains, growth OD

Measured: normalized growth

COc1ccc(NC(=O)O/N=C(/N)c2ccc(Oc3c(Cl)cncc3Cl)cc2)cc1
active: locus YER123W, strain YCK3, hits give low values 0.575 | locus YFR019W, strain FAB1, hits give low values 0.527 | locus YHR030C, strain SLT2, hits give low values 0.71 | locus YJR066W, strain TOR1 (second series), hits give low values 0.572 | locus YLR113W, strain HOG1, hits give low values 0.604 | locus YPL256C, strain CLN2, hits give low values 0.676
inactive: locus YAR019C, strain CDC15, hits give low values 0.966 | locus YBL105C, strain PKC1, hits give low values 0.974 | locus YBR135W, strain CKS1, hits give low values 0.975 | locus YBR136W, strain MEC1, hits give low values 0.982 | locus YBR160W, strain CDC28, hits give low values 0.976 | locus YDL017W, strain CDC7, hits give low values 0.98 | locus YDL028C, strain MPS1, hits give low values 0.987 | locus YDL101C, strain DUN1, hits give low values 0.969 | locus YDL108W, strain KIN28, hits give low values 0.99 | locus YDL132W, strain cdc53, hits give low values 0.966 | locus YDL214C, strain PRR2, hits give low values 0.825 | locus YDR052C, strain DBF4, hits give low values 0.986 | locus YDR054C, strain cdc34, hits give low values 0.959 | locus YDR226W, strain ADK1, hits give low values 0.965 | locus YDR477W, strain SNF1, hits give low values 0.758 | locus YER133W, strain GLC7, hits give low values 0.751 | locus YFL009W, strain cdc4, hits give low values 0.963 | locus YFL029C, strain CAK1, hits give low values 0.971 | locus YFR003C, strain YPI1, hits give low values 0.972 | locus YFR028C, strain CDC14, hits give low values 0.963 | locus YGR040W, strain KSS1, hits give low values 0.751 | locus YGR052W, strain FMP48, hits give low values 0.694 | locus YGR092W, strain DBF2, hits give low values 0.706 | locus YHR079C, strain IRE1, hits give low values 0.618 | locus YHR082C, strain KSP1, hits give low values 0.805 | locus YHR205W, strain SCH9, hits give low values 0.743 | locus YIL147C, strain SLN1, hits give low values 0.963 | locus YJL095W, strain BCK1, hits give low values 0.578 | locus YJL128C, strain PBS2, hits give low values 0.971 | locus YJL157C, strain FAR1, hits give low values 0.805 | locus YJR016C, strain ILV3, hits give low values 0.975 | locus YJR066W, strain TOR1, hits give low values 0.69 | locus YKL048C, strain ELM1, hits give low values 0.95 | locus YKL067W, strain YNK1, hits give low values 0.866 | locus YKL101W, strain HSL1, hits give low values 0.881 | locus YKL193C, strain SDS22, hits give low values 0.97 | locus YKL203C, strain TOR2, hits give low values 0.806 | locus YLR133W, strain CKI1, hits give low values 0.825 | locus YLR403W, strain SFP1, hits give low values 0.756 | locus YML070W, strain DAK1, hits give low values 0.804 | locus YMR001C, strain CDC5, hits give low values 0.958 | locus YMR205C, strain PFK2 (second series), hits give low values 0.898 | locus YMR277W, strain FCP1, hits give low values 0.977 | locus YNL006W, strain LST8, hits give low values 0.981 | locus YNL020C, strain ARK1, hits give low values 0.856 | locus YNL161W, strain CBK1, hits give low values 0.962 | locus YNL183C, strain NPR1, hits give low values 0.593 | locus YNL207W, strain RIO2, hits give low values 0.957 | locus YNL222W, strain SSU72, hits give low values 0.965 | locus YNL307C, strain MCK1 (second series), hits give low values 0.745 | locus YOL078W, strain AVO1, hits give low values 0.973 | locus YOL136C, strain PFK27, hits give low values 0.793 | locus YOR061W, strain CKA2, hits give low values 0.87 | locus YOR119C, strain RIO1, hits give low values 0.781 | locus YOR231W, strain MKK1, hits give low values 0.661 | locus YOR329C, strain SCD5, hits give low values 0.971 | locus YPL031C, strain PHO85, hits give low values 0.726 | locus YPL153C, strain RAD53, hits give low values 0.728 | locus YPL204W, strain HRR25, hits give low values 0.676 | locus YPL209C, strain IPL1, hits give low values 0.963 | locus YPR025C, strain CCL1, hits give low values 0.965 | locus YPR106W, strain ISR1, hits give low values 0.98 | locus YPR111W, strain DBF20, hits give low values 1 | strain NNK1, hits give low values 1 | strain TSCII, hits give low values 0.975

Reference: PubChem BioAssay AID1159580 (chemical genetic matrix, 2015)
